Values joined by “and” are separate entries in the source; they are usually repeats but may differ in a detail not shown here. Equal values may be shown once. Records with an inconclusive call do not appear. Active and inactive are the calls of the source. Calls follow the shape of the dose curve; as a rule, active = well fitted activation curve with a large enough effect; inconclusive = small, poorly fitted or top-dose-only effect; inactive = no such curve, though single readings can be large or run the other way.
Each compound was assayed against Pyruvate kinase PKM (Homo sapiens) (UniProt P14618) (assay: Confirmation Concentration-Response Assay for Activators of Human Muscle isoform 2 Pyruvate Kinase). Settings: purified hPK-M2, Kinase-Glo ATP luminescence, 1 h; series mostly up to 57.5 µM; activation (negative = inhibition): at the top concentration.
Pyruvate kinase PKM (Homo sapiens), sequence (P14618 whole entry, looked up, canonical isoform): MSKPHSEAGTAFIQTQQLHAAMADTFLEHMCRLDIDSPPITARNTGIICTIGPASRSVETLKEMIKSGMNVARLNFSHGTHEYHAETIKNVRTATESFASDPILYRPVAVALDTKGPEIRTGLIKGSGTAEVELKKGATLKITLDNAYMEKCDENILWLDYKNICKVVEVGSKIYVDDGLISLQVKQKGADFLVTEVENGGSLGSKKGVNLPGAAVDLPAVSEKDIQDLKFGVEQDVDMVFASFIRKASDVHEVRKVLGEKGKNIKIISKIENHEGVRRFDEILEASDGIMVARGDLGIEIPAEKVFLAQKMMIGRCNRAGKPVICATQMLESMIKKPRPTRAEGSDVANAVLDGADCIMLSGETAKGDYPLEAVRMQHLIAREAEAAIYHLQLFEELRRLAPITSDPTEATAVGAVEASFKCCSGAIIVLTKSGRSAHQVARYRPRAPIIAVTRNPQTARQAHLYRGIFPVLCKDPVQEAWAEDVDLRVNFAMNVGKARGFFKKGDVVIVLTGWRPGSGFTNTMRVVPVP
Source text: NIH Chemical Genomics Center [NCGC] Matthew G. Vander Heiden, M.D., Ph.D. [Harvard Medical School, 77 Avenue Louis Pasteur, Boston, MA 02115] MLPCN Grant: 1 R03 MH085679-01 NCGC Assay Overview: Human pyruvate kinase muscle 2 (hPK-M2) enzyme was supplied as a highly purified (>95% pure) preparation from Harvard Medical School and assayed for its ability to generate ATP from ADP using phosphoenolpyruvate (PEP) as a substrate. ATP generation was detected in a coupled reaction by luciferase-mediated luminescence, an ATP-dependent process. Pyruvate kinase substrates, PEP and ADP, were present in the assay at Km and approximately 10-fold below Km respectively. The enzyme was assayed at an intermediate level of activity to screen for both inhibitors and activators.
NCGC Assay Protocol Summary: Three uL of substrate mix (at r.t.) in assay buffer (50 mM Imidazole pH7.2, 50 mM KCl, 7 mM MgCl2, 0.01% Tween 20, 0.05% BSA) was dispensed into white solid bottom 1,536 well microtiter plates so that the final concentrations of substrates in the assay were 0.1 mM ADP and 0.5 mM PEP. 23 nL of compound were delivered by a pin tool and 1 uL of enzyme mix (final concentration of 0.1 nM) in assay buffer (4 degree Celsius) was added. Plates were incubated at room temperature for 1 hour. Two uL of detection mix (Kinase-Glo, Promega; at 4 degree Celsius protected from light) was added and luminescence read by a ViewLux (Perkin Elmer) at 1 second exposure/plate. Data were normalized to the uninhibited (column 3) and AC100 inhibition (no enzyme in column 2). To monitor activation, the first column contained a titration of the activator, NCGC00031955-03 (16-point 1:2 dilutions in duplicate starting at 57 uM) and the first 16 rows of column 4 contained 57 uM of NCGC00031955-03.

Potency, active:
Cn1c2cc(S(C)=O)sc2c2cnn(Cc3ccccc3F)c(=O)c21 (stereo not given) 16 nM
O=S(=O)(NCCCCNS(=O)(=O)c1c(F)cccc1F)c1ccc2c(c1)OCCO2 5050 nM
O=S(=O)(c1ccccc1)N1CCN(S(=O)(=O)c2ccc3c(c2)OCCO3)CC1 160 nM
O=S(=O)(c1ccc2c(c1)OCCO2)N1CCCN(S(=O)(=O)c2c(F)cccc2F)CC1 566 nM
O=S(=O)(NCCCCCNS(=O)(=O)c1c(F)cccc1F)c1ccc2c(c1)OCCO2 2010 nM
O=S(=O)(NCC1CN(S(=O)(=O)c2c(F)cccc2F)C1)c1ccc2c(c1)OCCO2 2530 nM
O=S(=O)(NC1CCN(S(=O)(=O)c2ccc3c(c2)OCCO3)CC1)c1c(F)cccc1F 2530 nM
O=S(=O)(NCC1CN(S(=O)(=O)c2ccc3c(c2)OCCO3)C1)c1c(F)cccc1F 4010 nM
Cc1cc2c(s1)c1cnn(Cc3cccc(Cl)c3)c(=O)c1n2C 101 nM
O=S(=O)(c1c(F)cccc1F)C1CCN(S(=O)(=O)c2ccc3c(c2)OCCO3)CC1 201 nM
O=S(=O)(c1ccc2c(c1)OCCO2)N1CCN(S(=O)(=O)c2ccc(F)cc2F)CC1 63.5 nM
Cn1c2cc(CO)sc2c2cnn(Cc3ccccc3F)c(=O)c21 28.4 nM
O=S(=O)(NCCCCCCNS(=O)(=O)c1c(F)cccc1F)c1ccc2c(c1)OCCO2 4010 nM
O=S(=O)(c1ccc(F)cc1)N1CCN(S(=O)(=O)c2ccc3c(c2)OCCO3)CC1 56.6 nM
CCCc1cc(F)c(S(=O)(=O)N2CCN(S(=O)(=O)c3ccc4c(c3)OCCO4)CC2)cc1F 800 nM
O=S(=O)(NC1CCN(S(=O)(=O)c2c(F)cccc2F)CC1)c1ccc2c(c1)OCCO2 3570 nM
O=S(=O)(c1ccc2c(c1)OCCO2)N1CCN(S(=O)(=O)c2c(F)cccc2F)CC1 35.7 nM
CC(O)c1cc2c(s1)c1cnn(Cc3ccccc3F)c(=O)c1n2C (stereo not given) 113 nM
O=S(=O)(NC1CCN(S(=O)(=O)c2c(F)cccc2F)C1)c1ccc2c(c1)OCCO2 (stereo not given) 11300 nM
O=S(=O)(NCCCNS(=O)(=O)c1c(F)cccc1F)c1ccc2c(c1)OCCO2 2840 nM
CC(=O)c1cc2c(s1)c1cnn(Cc3ccccc3F)c(=O)c1n2C 7.1 nM
CC1(C)CCc2cc(S(=O)(=O)N3CCN(S(=O)(=O)c4c(F)cccc4F)CC3)ccc2O1 71.3 nM
O=C1CN(S(=O)(=O)c2ccc3c(c2)OCCO3)CCN1S(=O)(=O)c1c(F)cccc1F 2250 nM
Cc1cc2c(s1)c1cnn(Cc3cccc(F)c3)c(=O)c1n2C 101 nM
Cc1cc2c(s1)c1cnn(Cc3ccc(C(C)C)cc3)c(=O)c1n2C 63.5 nM
O=S(=O)(c1ccc2c(c1)OCCO2)N1CCN(S(=O)(=O)c2cccc[n+]2[O-])CC1 8970 nM
Cc1cc2c(s1)c1cnn(Cc3c(F)cccc3F)c(=O)c1n2C 25.3 nM
Cc1cc2c(s1)c1cnn(Cc3ccccc3)c(=O)c1n2C 45 nM
CCn1c2cc(C)sc2c2cnn(Cc3ccccc3F)c(=O)c21 4010 nM
O=S(=O)(NC1CCC(NS(=O)(=O)c2c(F)cccc2F)CC1)c1ccc2c(c1)OCCO2 (stereo not given) 1.27 µM and 22.5 µM
O=S(=O)(c1ccc(Cl)cc1)N1CCN(S(=O)(=O)c2ccc3c(c2)OCCO3)CC1 56.6 nM

Activation (negative = inhibition), inactive:
Cc1cccc(NC(=O)c2cnc3ccccn3c2=O)c1 -46.5%
Cc1cc2c(s1)c1cnn(Cc3ccccc3F)c(=O)c1n2C(C)C 11.2%
O=C1NC(=S)S/C1=C1\Sc2ccccc2N1CCCS(=O)(=O)O -46.2%
Cc1ccc(-c2nnc3ccc(SC(C)C(=O)O)nn23)cc1 (stereo not given) -13%
COc1ccc2c(c1)CCc1c(C(=O)NC3CCCCC3)noc1-2 -41.1%
CCN1CCc2c(sc(NC(=S)NC(=O)c3ccccc3)c2C#N)C1 -9.17%
O=C1C(=C2SCCCS2)CC/C1=C\c1ccc(F)cc1 -86.9%
COc1ccc2nc3sc(C(=O)NCc4cccs4)c(N)c3cc2c1 -22.2%
CC(C)N1C(=S)SC(C)(C)C1NO (stereo not given) -4.61%
